High-throughput results (PubChem BioAssay)
HT1080-NT tox – kills 2HG-producing HT-1080-NT fibrosarcoma cells; HT-1080-NT fibrosarcoma viability, CellTiter-Glo ATP luminescence, 48 h; Potency, µM (top dose mostly 46.1 µM), hits mostly cytotoxic; 360,000 tested, 1.6% active;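 note: NT is the 2HG producing partner of a matched IDH1 knockdown line; nearly all actives have a fitted effect of over 55% in size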
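Compounds were tested in concentration-response format on HT-1080-NT cells for 48 hours at 37 degrees C. Cell viability came from CellTiter-Glo luminescence; curves were classified by r2, response magnitude and activity.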
HT1080 IDH1KD tx – toxicity to HT-1080 IDH1 knockdown cells (counter line); HT-1080 IDH1 knockdown viability, ATP luminescence, 48 h; Potency, µM (titrated, usually from 46.1 µM), usual class: cytotoxic; 360,000 tested, 2% active; AID 686971
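Viability of IDH1-knockdown HT-1080 fibrosarcoma cells was assessed by CellTiter-Glo after 48 h at 37 °C with titrated compound; concentration-effect curves were classified by fit quality and response size.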
SW480 rereplic – inducers of DNA re-replication in SW480 colon cancer cells; SW480 DNA re-replication, Hoechst DNA content imaging, 48 h; 340,000 tested, 1.8% active; Potency, µM (titrated, usually from 46.1 µM), usual class: activators; note: nearly all actives have a fitted effect of over 55% in size
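250 cells/well; 23 nL cpd via pin tool; 48 hr, 37 C, 5% CO2; Hoechst 40 min; imager read of total nuclear intensity, ex 405/em 500-530 nm.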
KB-3-1 tox – kills parental KB-3-1 adenocarcinoma cells | 400,000 tested, 1.4% active | KB-3-1 viability, CellTiter-Glo ATP luminescence, 72 h | AID 1347075 | Potency, µM (titrated, usually from 46.1 µM), actives largely listed as cytotoxic; note: nearly all actives have a fitted effect of over 60% in size
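KB-3-1 cells, DMEM (no phenol red) + 10% FBS; compound by pin transfer, 72 h, 37 °C. Readout: CellTiter-Glo luminescence after 10 min. Data normalized, curve-fitted.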
KB-V1 cytotox – KB-V1 MDR subline cytotoxicity; AID 1347076; Potency, µM (series often up to 46.1 µM), hits mostly cytotoxic; KB-V1 MDR cells viability, CellTiter-Glo, 72 h; 400,000 tested, 3.4% active; note: nearly all actives have a fitted effect of over 60% in size
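Drug-selected KB-V1 cells, grown in DMEM lacking phenol red with 10% FBS, receive compound titrations; after three days at 37 degrees C, surviving cell ATP is quantified by CellTiter-Glo luminescence and responses normalized and curve-fitted.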
MCF10A rerep – DNA re-replication induction in MCF 10a cells. MCF 10A DNA re-replication, Hoechst nuclear intensity, 48 h. Potency, µM (series often up to 46.1 µM), hits mostly activators. 350,000 tested, 2.9% active; note: nearly all actives have a fitted effect of over 50% in size
Numbers stand for hits; [ ] = remark or other dose. Sampled rows, rich in hits. Any-hit rate of the full collection: about 7.9%. Calls come from the whole dose curve; as a rule, active = well fitted curve in the direction sought with a large enough effect; inconclusive = small, poorly fitted or top-dose-only effect, or another doubt; inactive = no such curve, though single readings can be large; an effect the other way counts as inactive or inconclusive.

Results for COc1cc(OC)cc(C(=O)Oc2c(Sc3ccccc3)c(C)nn2C(C)(C)C)c1 ?
KB-3-1 tox: inactive; KB-V1 cytotox: inactive

How did Cc1ccc2c(c1)-c1c(ssc1=S)C(C)(C)N2C(=O)CSc1nncn1C do in these assays?
HT1080-NT tox: inactive; HT1080 IDH1KD tx: inactive; SW480 rereplic: inactive; KB-3-1 tox: inconclusive; KB-V1 cytotox: inconclusive; MCF10A rerep: inactive

How did CCn1c(Oc2ccc(F)cc2F)nc2c1c(=O)n(C)c(=O)n2C do in these assays?
KB-3-1 tox: inactive; KB-V1 cytotox: inconclusive

What do the screens show for `CCOC(=O)[C@]12CCCC=C1N(Cc1ccccc1)C(=O)[C@H](CC(=O)NCC13CC4CC(CC(C4)C1)C3)C2`?
HT1080-NT tox: inconclusive; HT1080 IDH1KD tx: inconclusive; KB-3-1 tox: 18µM; KB-V1 cytotox: 21µM

What do the screens show for `CCOC(=O)N1CCN(S(=O)(=O)c2ccc3c(c2)SC(C)C(=O)N3)CC1` (stereo not given)?
HT1080-NT tox: inactive; HT1080 IDH1KD tx: inactive; SW480 rereplic: inactive; KB-3-1 tox: inconclusive; KB-V1 cytotox: 4.61µM; MCF10A rerep: inactive

How did COC(=O)c1cccc(NC(=O)CCCOc2ccccc2)c1 do in these assays?
HT1080-NT tox: inactive; HT1080 IDH1KD tx: inactive; SW480 rereplic: inactive; KB-3-1 tox: inactive; KB-V1 cytotox: inactive; MCF10A rerep: inactive

Results for O=C(NCc1ccc(F)cc1)C(c1ccccc1)c1ccccc1 ?
HT1080-NT tox: inactive; HT1080 IDH1KD tx: inactive; SW480 rereplic: inactive; KB-3-1 tox: inactive; KB-V1 cytotox: inactive; MCF10A rerep: inactive

Results for Cc1ccccc1OCc1nc2ccccc2c(=O)n1/N=C/c1cn[nH]c1-c1ccccc1 ?
HT1080-NT tox: inconclusive; HT1080 IDH1KD tx: inconclusive; SW480 rereplic: inconclusive; KB-3-1 tox: inconclusive; KB-V1 cytotox: 13µM; MCF10A rerep: inconclusive

Results for CC1(C)C2CCC1(C)C(SC(=N)N)C2 (stereo not given) ?
HT1080-NT tox: inactive; HT1080 IDH1KD tx: inactive; SW480 rereplic: inconclusive; KB-3-1 tox: inactive; KB-V1 cytotox: 18.4µM; MCF10A rerep: inactive

Results for CCn1cc(CNC(=O)c2cc(COc3ccc(F)cc3Cl)on2)cn1 ?
HT1080-NT tox: inconclusive; HT1080 IDH1KD tx: inactive; SW480 rereplic: 18.4µM; KB-3-1 tox: inconclusive; KB-V1 cytotox: inconclusive; MCF10A rerep: inconclusive

How did CCc1cccc(CC)c1NC(=O)Cn1nnc2sc3c(c2c1=O)CCCC3 do in these assays?
KB-3-1 tox: inactive; KB-V1 cytotox: inactive

How did Cc1ccc(S(=O)(=O)c2ccc([N+](=O)[O-])o2)cc1 do in these assays?
HT1080-NT tox: 7.3µM; HT1080 IDH1KD tx: 2.6µM; SW480 rereplic: inconclusive; KB-3-1 tox: inconclusive; KB-V1 cytotox: 13µM; MCF10A rerep: inconclusive

Results for COc1ccc(NC(=O)CSc2nc3ccccc3nc2N2CCCC2)cc1Cl ?
HT1080-NT tox: inactive; HT1080 IDH1KD tx: inactive; SW480 rereplic: inactive; KB-3-1 tox: inactive; KB-V1 cytotox: inactive; MCF10A rerep: 23.1µM

How did CCOc1ccccc1N1CC(c2nc3ccccc3n2CCCOc2ccc(OC)cc2)CC1=O (stereo not given) do in these assays?
KB-3-1 tox: inactive; KB-V1 cytotox: inconclusive

Results for CCOC(=O)c1c(C)oc2c1c(C(c1cccnc1)N1CCCCC1)c(O)c1ccccc12 (stereo not given) ?
HT1080-NT tox: inactive; HT1080 IDH1KD tx: inactive; SW480 rereplic: inactive; KB-3-1 tox: inactive; KB-V1 cytotox: inactive; MCF10A rerep: inconclusive

How did COc1ccc(CNC(=O)COCc2cc(-c3cccs3)on2)cc1 do in these assays?
KB-3-1 tox: inactive; KB-V1 cytotox: inactive

How did CCOC(=O)c1ccc(NC(=O)NCCN2CCCCC2)cc1 do in these assays?
HT1080-NT tox: inactive; HT1080 IDH1KD tx: inactive; SW480 rereplic: inactive; KB-3-1 tox: 16µM; KB-V1 cytotox: inactive; MCF10A rerep: inconclusive

How did Cc1cc(C)nc(/N=C(\N)Nc2ccc(OCc3ccccc3)cc2)n1 do in these assays?
HT1080-NT tox: 18µM; HT1080 IDH1KD tx: inconclusive; SW480 rereplic: inconclusive; KB-3-1 tox: inconclusive; KB-V1 cytotox: inconclusive; MCF10A rerep: inconclusive

How did CN(C)CCNC(=O)c1cccc(-c2cnc3c(NC=O)cc(-c4ccccc4F)cn23)c1 do in these assays?
HT1080-NT tox: inconclusive; HT1080 IDH1KD tx: inconclusive; KB-3-1 tox: inactive; KB-V1 cytotox: inactive

What do the screens show for `COc1ccc(C2c3ccc4ccccc4c3Oc3ncn(CCCO)c(=N)c32)cc1OC` (stereo not given)?
HT1080-NT tox: 7.3µM; HT1080 IDH1KD tx: 5.2µM; SW480 rereplic: 18µM; KB-3-1 tox: inconclusive; KB-V1 cytotox: inconclusive; MCF10A rerep: 18µM

How did COc1ccc(-c2csc(N(CC3CCCO3)C(=O)c3ccc(C)cc3)n2)cc1 (stereo not given) do in these assays?
HT1080-NT tox: inactive; HT1080 IDH1KD tx: inconclusive; SW480 rereplic: inactive; KB-3-1 tox: inconclusive; KB-V1 cytotox: 3.7µM; MCF10A rerep: inactive

How did CCOc1ccc(Cl)cc1S(=O)(=O)n1cnc2ccccc21 do in these assays?
HT1080-NT tox: 11.2µM; HT1080 IDH1KD tx: 11.2µM; SW480 rereplic: inactive; KB-3-1 tox: inconclusive; KB-V1 cytotox: 4.47µM; MCF10A rerep: 7.94µM

Results for O=C(Nc1ccccc1)c1cc(C2COCCN2C(=O)c2cccs2)on1 (stereo not given) ?
HT1080-NT tox: inactive; HT1080 IDH1KD tx: inactive; KB-3-1 tox: inactive; KB-V1 cytotox: inactive

What do the screens show for `Cc1cc(C)c(/C=C(\C#N)S(=O)(=O)c2ccccc2)[nH]1`?
HT1080-NT tox: inactive; HT1080 IDH1KD tx: inactive; SW480 rereplic: inactive; KB-3-1 tox: inactive; KB-V1 cytotox: inconclusive; MCF10A rerep: 18µM

Results for CC(CNC(=O)Cn1ncc2c3ccccc3n(Cc3cccc(Cl)c3)c2c1=O)c1ccccc1 (stereo not given) ?
KB-3-1 tox: inactive; KB-V1 cytotox: inconclusive

How did CC(C)(c1ccccc1)c1ccc(OCC(O)CNC2CCN(Cc3ccccc3)CC2)cc1 (stereo not given) do in these assays?
HT1080-NT tox: 3.26µM; HT1080 IDH1KD tx: 2.91µM; SW480 rereplic: inactive; KB-3-1 tox: inconclusive; KB-V1 cytotox: 18.4µM; MCF10A rerep: inconclusive

Results for CCN1C(=O)/C(=C\c2nc3ccccc3c(=O)n2CC)c2ccccc21 ?
HT1080-NT tox: inactive; HT1080 IDH1KD tx: inactive; SW480 rereplic: inactive; KB-3-1 tox: inactive; KB-V1 cytotox: inactive; MCF10A rerep: inactive

Results for COc1ccc(-c2coc3c(C(=O)NCc4ccccc4)cccc23)c(C)c1 ?
HT1080-NT tox: inconclusive; HT1080 IDH1KD tx: inconclusive; KB-3-1 tox: inactive; KB-V1 cytotox: inconclusive

Results for COc1ccc2c(=O)c3c(=O)n(Cc4ccco4)c(-c4ccccc4)nc3oc2c1 ?
HT1080-NT tox: inactive; HT1080 IDH1KD tx: inactive; SW480 rereplic: inactive; KB-3-1 tox: inactive; KB-V1 cytotox: 4.6µM; MCF10A rerep: inactive
